Source: PubChem
FBPA Giardia inh: blocks Giardia fructose-bisphosphate aldolase activity | A8B2U2 | purified Giardia FBPA | Potency, µM (titrated, usually from 59.6 µM), usual class: inhibitors | actives 0.71% (n = 290,000); note: nearly all actives have a fitted effect of over 55% in size
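Giardia FBPA (40 nM reagent) was preincubated 10 min at RT with compound (up to 57.5 uM final), then substrate plus GAPDH/TPI/NAD/arsenate coupling system with diaphorase/resazurin was added; resorufin fluorescence (525/598 nm) was read after 20 min.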
Tb PYK inh: inhibitors of Trypanosoma brucei pyruvate kinase; Q57TT1; TbPYK enzyme, Kinase-Glo Plus ATP luminescence, 45 min; Potency, µM (doses to about 76.8 µM), hits mostly inhibitors; actives 0.12% (n = 410,000); AID 624173; note: nearly all actives have a fitted effect of over 50% in size
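Luminescent Kinase-Glo Plus end-point after 45 min room-temperature reaction of T. brucei pyruvate kinase started with 130 uM ADP (final). Buffer TEA 50 mM pH 7.2 with KCl, MgCl2, BSA, Tween-20; titration-based qHTS with fitted concentration-effect curves.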
Sm TGR inh: S. mansoni TGR enzyme inhibition. actives 3% (n = 360,000). Potency, µM (doses to about 114 µM), hits mostly inhibitors. AID 485364. purified TGR, DTNB reduction, TNB absorbance 405 nm; note: nearly all actives have a fitted effect of over 60% in size
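Kinetic colorimetric format: TGR-catalysed, NADPH-driven DTNB reduction monitored via TNB absorbance. Enzyme dispensed at 20 nM; compound exposure 15 min at room temperature before reaction start.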
Shiga inhibitor: inhibitors of Shiga toxin in Vero cells | actives 9.2% (n = 290,000) | inhibition, % at 38.7 µM | Vero cells, Shiga toxin protein synthesis inhibition reporter | AID 2315; in the data active = inhibition mostly above about 28%, no sharp cut-off; inactive = mostly below about 43%
CHX counter: counter-screen for Shiga toxin inhibitors: cycloheximide protein synthesis inhibition | cell reporter, cycloheximide protein synthesis inhibition counterscreen | max response, % | actives 12% (n = 300,000) | AID 2314; in the data active = max response mostly above about 13%, no sharp cut-off; inactive = mostly below about 14%; note: read at 38.3 µM for the half of the compounds with a filed dose
LmPK inhibitor: inhibitors of Leishmania mexicana pyruvate kinase | Q27686 | purified LmPK, Kinase-Glo ATP luminescence, 1 h | Potency, µM (top dose mostly 57.5 µM), usual class: inhibitors | actives 0.37% (n = 290,000)
Target sequence (Q27686 whole entry, looked up): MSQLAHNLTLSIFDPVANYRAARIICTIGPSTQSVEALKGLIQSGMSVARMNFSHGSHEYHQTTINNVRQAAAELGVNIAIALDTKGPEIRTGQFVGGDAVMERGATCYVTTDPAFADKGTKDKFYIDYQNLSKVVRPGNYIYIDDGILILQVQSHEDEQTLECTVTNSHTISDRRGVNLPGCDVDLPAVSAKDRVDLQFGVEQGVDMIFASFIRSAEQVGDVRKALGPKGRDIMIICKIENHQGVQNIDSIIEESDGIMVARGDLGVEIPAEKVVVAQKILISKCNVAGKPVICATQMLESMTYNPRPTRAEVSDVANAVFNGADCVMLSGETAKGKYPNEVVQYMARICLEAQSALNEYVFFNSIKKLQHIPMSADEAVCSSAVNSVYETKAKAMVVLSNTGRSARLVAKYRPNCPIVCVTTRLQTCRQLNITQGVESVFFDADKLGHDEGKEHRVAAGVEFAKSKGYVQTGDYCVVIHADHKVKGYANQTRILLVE
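In 50 mM imidazole pH 7.2 with 7 mM MgCl2, LmPK (0.1 nM) turned over PEP (0.5 mM) and ADP (0.1 mM) for 1 h at room temperature. Luciferase read-out of ATP.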
Each line names hits and unclear results; the compound was inactive in the other large screens. Only a selection was taken, and hits are over-represented in it overall. Unless noted, calls come from the whole dose curve; as a rule, active = well fitted curve in the direction sought with a large enough effect; inconclusive = small, poorly fitted or top-dose-only effect, or another doubt; inactive = no such curve, though single readings can be large; an effect the other way counts as inactive or inconclusive.

O=c1[nH]c2cc3c(cc2cc1CN(CCc1ccccc1)C(=S)NCCCN1CCOCC1)OCCO3	none (no result: FBPA Giardia inh, Sm TGR inh, Shiga inhibitor, CHX counter, LmPK inhibitor)
CCOc1ccc(OCCSc2nc3ccccc3c(=O)[nH]2)cc1	none
CCCc1ccc(C(O)c2ncc(-c3ccc(OC)cc3)[nH]2)cc1 (stereo not drawn)	none (no result: FBPA Giardia inh, Sm TGR inh, Shiga inhibitor, CHX counter, LmPK inhibitor)
CCOC(=O)c1ccccc1NC(=O)CSc1cn(CC(=O)N2CCCCCC2)c2ccccc12	none (no result: FBPA Giardia inh, Shiga inhibitor, CHX counter, LmPK inhibitor)
COc1ccc(-n2cnc3cc(NS(=O)(=O)c4ccc(C)cc4)ccc32)cc1	none (no result: Tb PYK inh)
COc1cccc(NC(=O)CSc2nnc(-c3cc(C)n(-c4ccccc4)c3C)o2)c1	Shiga inhibitor 101, CHX counter 48
Nc1nc(-c2cc(-c3ccccc3)no2)cs1	Shiga inhibitor 69, CHX counter 32, LmPK inhibitor inconclusive
COc1ccc(/C=N/NC(=O)c2ccncc2)c(OC)c1	none
Cc1ccc(C2C3C(=O)N(c4ccccc4)C(=O)C3N3CCCN23)cc1 (stereo not drawn)	CHX counter 28
O=C1c2ccccc2C(=O)C1c1ccncc1	CHX counter 22.2
CC1(C)OC(=O)C(=Cc2ccc(-c3ccc(S(N)(=O)=O)cc3)o2)C(=O)O1	Tb PYK inh 22µM
COc1ccc(S(=O)(=O)Nc2cc3c4c(c2)CC(=O)N4CCC3)cc1OC	none (no result: FBPA Giardia inh, Sm TGR inh, Shiga inhibitor, CHX counter, LmPK inhibitor)
CC(=O)c1c(C)[nH]c(C(=O)Nc2ccc(F)cc2F)c1C	Shiga inhibitor 65, CHX counter 44
CCCCOC(=O)Nc1cccc(C(C)=O)c1	Shiga inhibitor 72, CHX counter 23
CN(C(=O)CSc1nnc(Nc2ccccc2)s1)c1c(N)n(Cc2ccccc2)c(=O)[nH]c1=O	CHX counter 29
Cc1ccc(C2C(=O)c3ccccc3C2=O)cc1	CHX counter 18.5
Cc1cc(C(=O)CSc2nnc(-c3cccs3)o2)c(C)n1-c1ccccc1	FBPA Giardia inh inconclusive, Shiga inhibitor 77, CHX counter 12
Cc1[nH]c2ccccc2c1CCO	none
Cc1ccc(C(=O)NC(=S)NNC(=O)c2ccccc2)cc1	none
O=[N+]([O-])c1cccc(-c2nnc(-c3ccccc3)o2)c1	Shiga inhibitor 67, CHX counter 45 (no result: Sm TGR inh)
O=C(O)CN1C(=O)/C(=C/c2ccc(SCc3ccccc3)o2)SC1=S	FBPA Giardia inh 19.9µM, Sm TGR inh 10µM
CC(=O)c1c(C)[nH]c(C(=O)Nc2cc(C)ccc2C)c1C	none
O=[N+]([O-])c1ccc2nc[nH]c2c1	none (no result: FBPA Giardia inh, Sm TGR inh, Shiga inhibitor, CHX counter, LmPK inhibitor)
Nc1nc(C(=O)N2CCOCC2)nn1C(=O)c1ccc(Cl)cc1	Sm TGR inh 35µM
NC(c1csc(NC(=O)Nc2cccc(Cl)c2)n1)C1CCCCC1 (stereo not drawn)	none (no result: FBPA Giardia inh, Sm TGR inh, Shiga inhibitor, CHX counter, LmPK inhibitor)
O=C(c1ccc(-c2ccc(Cl)cc2)o1)N1CCN(c2ccc([N+](=O)[O-])cc2Cl)CC1	none
Cc1cccc(Nc2nn3c(=O)c4cc5c(cc4nc3s2)OCO5)c1	none (no result: FBPA Giardia inh, Shiga inhibitor, CHX counter, LmPK inhibitor)
Cn1nnnc1SCC(=O)Nc1nc2c(s1)CCCC2	Shiga inhibitor 70, CHX counter 42
Cc1ccc(S(=O)(=O)N[C@H]2COC(=O)[C@@H](Cc3ccccc3)NC(=O)[C@@H](C)COC(=O)C/C=C\[C@@H]2C)cc1	none (no result: Tb PYK inh, Sm TGR inh, Shiga inhibitor, CHX counter, LmPK inhibitor)
COC(=O)c1cccc(C(=O)Nc2ccc(C)cc2Br)n1	Shiga inhibitor 64.9, CHX counter 38.2
COC(=O)[C@@]1(C)[C@H]2C(=O)N(C)C(=O)[C@H]2[C@H]2CN=C(SCc3ccc(Cl)cc3)N21	none (no result: FBPA Giardia inh, Sm TGR inh, Shiga inhibitor, CHX counter, LmPK inhibitor)
CCc1ccc(CN(Cc2cn[nH]c2-c2ccc(OC)cc2)C(=O)Nc2ccc(Br)cc2)cc1	none (no result: FBPA Giardia inh, Shiga inhibitor, CHX counter, LmPK inhibitor)
COc1ccc(OCCOC(=O)c2cccs2)cc1	Shiga inhibitor 77.3, CHX counter 32.5
O=C(NCCCCO)c1c(-c2ccccc2)oc2c1C(OCCCCCO)CCC2 (stereo not drawn)	none (no result: FBPA Giardia inh, Sm TGR inh, Shiga inhibitor, CHX counter, LmPK inhibitor)
CN(C)c1ccc(N=C/C=C2/N(C)c3ccccc3C2(C)C)cc1	Shiga inhibitor 77.5, CHX counter 62.0
CCCCOc1ccc(OC(=O)c2cccnc2)cc1	none
O=C(N/N=C/C(Cl)=C/c1ccccc1)c1ccccn1	Shiga inhibitor 76, CHX counter 33, LmPK inhibitor inconclusive (no result: Sm TGR inh)
CC(C)(C)c1ccc(S(=O)(=O)NCC(=O)Nc2ccc(-c3nc4ccccc4s3)cc2)cc1	Shiga inhibitor 123.1, CHX counter 38.0
O=C(NCCc1ccccc1)C1CCC(CNS(=O)(=O)c2ccc(Cl)cc2)CC1 (stereo not drawn)	none (no result: FBPA Giardia inh, Shiga inhibitor, CHX counter, LmPK inhibitor)
